Experimental findings from PubChem BioAssay are described below.

Assay [1] in a line: antimalarial activity against Dd2 strain (AID 2302;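 active = growth inhibition above 50% at the single 2 µM test dose, taken to imply half-maximal potency below 2 µM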;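 also: 0% = DMSO untreated growth and 100% = chloroquine plus artemisinin killed control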). To be noted: P. falciparum Dd2 in RBCs, LDH growth readout, 72 h; at 2 µM; hits give high values.
Assay [2] can be described thus: HepG2 cytotoxicity, primary screen, cytotoxicity control for P. falciparum antimalarial project, cell-based, ATP luminescence (AID 2303;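 active = inhibition above 50%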;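 also: 0% = DMSO wells and 100% = digitonin-killed cells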). The conditions noted are these: HepG2 viability, 24-48 h, at 10 µM, hits give high values.
Assay [3] has as its target L-lactate dehydrogenase (Plasmodium falciparum (isolate CDC / Honduras)) (UniProt Q27743). Kind of assay: PfLDH activity inhibition – cell lysate, 3D7 strain, counter-screen for P. falciparum growth inhibition project (AID 2304).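 Also: 0% = vehicle and 100% = reference inhibitor.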 To be noted: P. falciparum 3D7 crude extract, LDH APAD/NBT absorbance; at 2 µM; hits give high values. Background: Counterscreens check selectivity or assay interference.

Assay [4] in a line: inhibition of 3D7 malaria parasite growth – strain 3D7 (AID 2306).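 Also: 0% = DMSO wells and 100% = chloroquine plus artemisinin control wells.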 The conditions noted are these: P. falciparum 3D7 erythrocytic growth, LDH absorbance, 72 h; at 2 µM; hits give high values.
In assay [5] the target is Calcium-dependent protein kinase 1 (Plasmodium falciparum (isolate 3D7)) (UniProt P62344). Nature of the assay: PfCDPK1 kinase inhibitors, biochemical, TCAMS library (AID 1159585; cut-off not given, nearly all actives have IC50 up to about 0.98 µM;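 also: inhibitors leave more ATP so luminescence rises with inhibition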). The conditions noted are these: recombinant PfCDPK1, Kinase-Glo ATP depletion luminescence.
The target in assay [6] is Plasmodium falciparum protein kinase 6 (PK6, PF3D7_1337100) (UniProt Q8IDW1). Nature of the assay: PfPK6 kinase inhibitors, biochemical, TCAMS library (AID 1159586). To be noted: recombinant PfPK6, Kinase-Glo ATP depletion luminescence. (In Kinase-Glo more light means more ATP remaining.)
The target of assay [7] is Protein kinase 7 (PK7), Plasmodium falciparum 3D7 (PF3D7_0213400) (UniProt Q7YTF7). Kind of assay: inhibition of Plasmodium PK7 catalytic activity – biochemical, TCAMS antimalarial set, Kinase-Glo luminescence (AID 1159587). The conditions noted are these: recombinant PfPK7, Kinase-Glo ATP depletion luminescence.
Assay [8] concerns the target Calcium-dependent protein kinase 4 (Plasmodium falciparum (isolate 3D7)) (UniProt Q8IBS5). Nature of the assay: PfCDPK4 kinase inhibitors, biochemical, TCAMS library (AID 1159588; cut-off not given, nearly all actives have IC50 up to about 0.91 µM). To be noted: recombinant PfCDPK4, Kinase-Glo ATP depletion luminescence.

Unmarked numbers belong to inactive results. For some of these results: Potency and affinity values are given separately. The source made the active and inactive calls. Unless noted, no rule for the calls is given here.

L-lactate dehydrogenase (Plasmodium falciparum (isolate CDC / Honduras)), sequence (Q27743 whole entry, looked up): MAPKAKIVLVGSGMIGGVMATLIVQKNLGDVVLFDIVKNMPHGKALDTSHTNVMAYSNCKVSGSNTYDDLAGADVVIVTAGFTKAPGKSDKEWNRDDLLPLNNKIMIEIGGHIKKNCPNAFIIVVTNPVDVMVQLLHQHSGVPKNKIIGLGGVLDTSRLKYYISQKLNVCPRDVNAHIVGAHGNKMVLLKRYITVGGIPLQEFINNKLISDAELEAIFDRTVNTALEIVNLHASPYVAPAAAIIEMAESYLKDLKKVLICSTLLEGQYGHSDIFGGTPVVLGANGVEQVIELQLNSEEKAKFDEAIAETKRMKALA
Calcium-dependent protein kinase 4 (Plasmodium falciparum (isolate 3D7)), sequence (Q8IBS5 whole entry, looked up): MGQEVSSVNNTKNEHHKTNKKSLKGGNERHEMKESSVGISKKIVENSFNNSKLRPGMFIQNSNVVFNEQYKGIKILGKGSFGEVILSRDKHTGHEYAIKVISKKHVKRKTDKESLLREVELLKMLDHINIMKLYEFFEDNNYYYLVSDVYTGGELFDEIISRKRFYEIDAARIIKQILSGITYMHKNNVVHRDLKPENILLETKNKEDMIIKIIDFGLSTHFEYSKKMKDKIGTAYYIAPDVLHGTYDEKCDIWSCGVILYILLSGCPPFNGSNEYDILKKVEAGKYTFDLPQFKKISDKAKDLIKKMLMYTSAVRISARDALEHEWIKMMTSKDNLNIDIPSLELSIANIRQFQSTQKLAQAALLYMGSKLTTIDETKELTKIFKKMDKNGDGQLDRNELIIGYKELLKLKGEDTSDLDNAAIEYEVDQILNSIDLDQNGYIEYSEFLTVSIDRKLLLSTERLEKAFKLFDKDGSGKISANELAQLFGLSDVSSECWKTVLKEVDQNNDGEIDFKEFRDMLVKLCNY
Calcium-dependent protein kinase 1 (Plasmodium falciparum (isolate 3D7)), sequence (P62344 whole entry, looked up): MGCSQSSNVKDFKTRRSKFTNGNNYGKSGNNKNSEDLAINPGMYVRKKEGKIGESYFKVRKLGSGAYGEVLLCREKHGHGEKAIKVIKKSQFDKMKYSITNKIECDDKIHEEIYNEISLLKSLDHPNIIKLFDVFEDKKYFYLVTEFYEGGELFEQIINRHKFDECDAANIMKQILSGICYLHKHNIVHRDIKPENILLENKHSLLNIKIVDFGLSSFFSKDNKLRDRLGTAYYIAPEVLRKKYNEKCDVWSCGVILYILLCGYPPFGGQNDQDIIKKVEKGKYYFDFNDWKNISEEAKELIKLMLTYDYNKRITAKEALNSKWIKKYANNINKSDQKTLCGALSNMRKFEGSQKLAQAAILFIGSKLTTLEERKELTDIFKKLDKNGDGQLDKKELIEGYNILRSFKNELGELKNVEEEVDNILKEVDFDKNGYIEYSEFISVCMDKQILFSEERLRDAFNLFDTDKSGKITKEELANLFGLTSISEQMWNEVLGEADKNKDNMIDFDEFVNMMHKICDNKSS
Plasmodium falciparum protein kinase 6 (PK6, PF3D7_1337100), sequence (Q8IDW1 1-305): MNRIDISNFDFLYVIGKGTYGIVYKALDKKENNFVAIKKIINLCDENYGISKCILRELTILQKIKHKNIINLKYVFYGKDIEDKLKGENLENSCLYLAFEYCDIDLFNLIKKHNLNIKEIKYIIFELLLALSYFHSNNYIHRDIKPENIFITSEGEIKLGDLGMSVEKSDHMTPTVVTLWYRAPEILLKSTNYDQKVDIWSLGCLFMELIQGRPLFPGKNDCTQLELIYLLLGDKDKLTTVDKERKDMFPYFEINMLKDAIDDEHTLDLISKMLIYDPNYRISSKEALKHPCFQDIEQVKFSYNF
Protein kinase 7 (PK7), Plasmodium falciparum 3D7 (PF3D7_0213400), sequence (Q7YTF7 1-343): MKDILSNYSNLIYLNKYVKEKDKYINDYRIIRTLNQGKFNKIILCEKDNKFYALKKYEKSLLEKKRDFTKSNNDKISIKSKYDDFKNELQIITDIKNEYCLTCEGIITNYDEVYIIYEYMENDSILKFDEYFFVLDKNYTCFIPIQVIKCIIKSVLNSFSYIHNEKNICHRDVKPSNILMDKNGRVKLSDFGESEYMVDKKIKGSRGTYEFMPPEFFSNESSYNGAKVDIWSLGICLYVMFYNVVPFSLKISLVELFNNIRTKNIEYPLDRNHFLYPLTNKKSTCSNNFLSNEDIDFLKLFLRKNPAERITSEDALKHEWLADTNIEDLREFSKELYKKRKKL

As for `C[C@H](N[C@H]1CCCc2c1[nH]c1ccc(Br)cc21)c1ccccc1`, the results for the growth inhibition in assay [1] and in assay [4] were 95% (active) and 96% (active), respectively. The results for the inhibition in assay [2] and in assay [3] were 58% (active) and 4%, respectively. Moreover, the result in assay [5], in assay [6], in assay [7] and in assay [8] was inactive.
For `CCOc1ccc(Br)cc1/C=C/C(=O)Nc1ccc2c(c1)CCCN(C)C2`, the growth inhibition was 17% in assay [1] and 90% (active) in assay [4]. For the same molecule, the figures for the inhibition in assay [2] and in assay [3] were 40% and -1%, respectively. Moreover, the outcome in assay [5], in assay [6], in assay [7] and in assay [8] was inactive.
Regarding `N#Cc1ccc2c(c1)CCN(CCC1CCC(NC(=O)c3cc4cccc([N+](=O)[O-])c4[nH]3)CC1)C2` (stereo not given), the growth inhibition in assay [1] is 28%; in assay [4] it was 100% (active). Besides, the figures for the inhibition in assay [2] and in assay [3] were -4% and -5%, respectively. The outcome in assay [5], in assay [6], in assay [7] and in assay [8] was inactive.
In the case of `COc1cccc(C2CCN(CCN3CCC(NC(=O)c4ccc(-c5ccc(C#N)cc5)cc4)CC3)CC2)c1`, the growth inhibition in assay [1] is 47%; in assay [4], 98% (active). Further, the inhibition (as a rule, the change of the read-out against control, counted positive when it falls) in assay [2] is 28%; in assay [3] it was 6%. The result in assay [5], in assay [6], in assay [7] and in assay [8] was inactive.
As to `N#Cc1ccc2c(c1)CCN(CCC1CCC(NC(=O)c3ccc(-c4ccccc4)s3)CC1)CC2` (stereo not given), the growth inhibition in assay [1] is 36%; in assay [4], 99% (active). Further, the inhibition in assay [2] is 6%; in assay [3], 0%. Moreover, the outcome in assay [5], in assay [6], in assay [7] and in assay [8] was inactive.
As for `NC(N)=NN=C1C=Cc2cccc3cccc1c23`, the growth inhibition in assay [1] is 49%; in assay [4], 100% (active). For the same molecule, the inhibition in assay [2] is 9%; in assay [3], 1%. Further, the result in assay [5], in assay [6], in assay [7] and in assay [8] was inactive.
Consider `c1cc(CN2CCCCC2)cc(-c2csc(-c3nc4ccccc4[nH]3)c2)c1`, for which the growth inhibition in assay [1] is 16%; in assay [4], 90% (active). Moreover, the inhibition is 26% in assay [2] and 4% in assay [3]. Moreover, the outcome in assay [5], in assay [6], in assay [7] and in assay [8] was inactive.
Take `Cc1cc(CN2CCC(C(=O)Nc3ccc(-c4nc5ccccc5[nH]4)cc3)CC2)oc1C`: the results for the growth inhibition in assay [1] and in assay [4] were 9% and 95% (active), respectively. Further, the results for the inhibition in assay [2] and in assay [3] were -7% and -4%, respectively. The outcome in assay [5], in assay [6], in assay [7] and in assay [8] was inactive.
With `Cc1ccc2nc(/C=C/c3cccc4cc[nH]c34)[nH]c2c1`, the growth inhibition in assay [1] is 92% (active); in assay [4] it was 100% (active). Also, the inhibition in assay [2] was 9%; in assay [3], -3%. The outcome in assay [5], in assay [6], in assay [7] and in assay [8] was inactive.
Consider `COc1ccc(-c2cccc(NC(=O)c3cccc(C#N)c3)c2)cc1CN1CCNCC1`, for which the growth inhibition is 15% in assay [1] and 101% (active) in assay [4]. Further, the inhibition is 27% in assay [2] and 0% in assay [3]. The result in assay [5], in assay [6], in assay [7] and in assay [8] was inactive.
As to `Cc1cc(C(=O)Nc2ccc3c(c2)CCN3C2CCN(Cc3ccc4nsnc4c3)C2)no1` (stereo not given), the figures for the growth inhibition in assay [1] and in assay [4] were 94% (active) and 90% (active), respectively. The inhibition in assay [2] and in assay [3] was -1% each time. For the same molecule, the result in assay [5], in assay [6], in assay [7] and in assay [8] was inactive.
Regarding `COc1ccccc1Cn1ccnc1SCC(=O)Nc1cc(C(F)(F)F)ccc1Cl`, the values for the growth inhibition in assay [1] and in assay [4] were 97% (active) and 96% (active), respectively. Besides, the inhibition in assay [2] was 12%; in assay [3], 1%. Besides, the outcome in assay [5], in assay [6], in assay [7] and in assay [8] was inactive.
Consider `C=CCn1cc(C2CCN(CCCCNC(=O)c3sc(-c4ccc(C(F)(F)F)cc4)nc3CO)CC2)c2cc(OC)ccc21`, for which the growth inhibition in assay [1] was 4%; in assay [4], 91% (active). Also, the inhibition in assay [2] is 40%; in assay [3] it was 4%. The result in assay [5], in assay [6], in assay [7] and in assay [8] was inactive.
As to `CN1CCCC(COc2cc3c(cc2Br)CCN3C(=O)Nc2ccc(-c3ccncc3)c(Cl)c2)C1` (stereo not given), the growth inhibition in assay [1] was 96% (active); in assay [4] it was 100% (active). Besides, the values for the inhibition in assay [2] and in assay [3] were 99% (active) and -2%, respectively. Besides, the result in assay [5], in assay [6], in assay [7] and in assay [8] was inactive.
As to `COc1ccc2ncc(C#N)c(CCN3CCC(NCc4ccc5c(n4)NC(=O)CS5)CC3)c2n1`, the growth inhibition in assay [1] was 17%; in assay [4], 89% (active). Moreover, the inhibition was 9% in assay [2] and -1% in assay [3]. Further, the result in assay [5], in assay [6], in assay [7] and in assay [8] was inactive.
Take `Cc1ccc(NC(=O)c2ccnc(N3CCN(c4ccncc4)CC3)c2)cc1F`: the growth inhibition in assay [1] was 12%; in assay [4], 94% (active). The inhibition in assay [2] was 43%; in assay [3], -2%. In addition, the result in assay [5], in assay [6], in assay [7] and in assay [8] was inactive.
Regarding `O=C(NCCN1CCOCC1)c1ccc(-c2ccc(CNCCCc3ccccc3)cc2)nc1`, the figures for the growth inhibition in assay [1] and in assay [4] were 10% and 97% (active), respectively. Besides, the inhibition is -11% in assay [2] and -1% in assay [3]. Besides, the result in assay [5], in assay [6], in assay [7] and in assay [8] was inactive.
In the case of `CN1CCN(c2ccnc3ccc(NC(=O)Nc4ccc5c(c4)CCCC5=O)cc23)CC1`, the growth inhibition in assay [1] was 90% (active); in assay [4], 101% (active). The figures for the inhibition in assay [2] and in assay [3] were 8% and 4%, respectively. The outcome in assay [5], in assay [6], in assay [7] and in assay [8] was inactive.
Regarding `c1ccc(CCNc2ncnc3c2[nH]c2ccccc23)cc1`, the growth inhibition in assay [1] is 94% (active); in assay [4], 95% (active). Also, the inhibition in assay [2] was 50% (active); in assay [3], -1%. Further, the outcome in assay [5], in assay [6], in assay [7] and in assay [8] was inactive.
For the molecule `COc1ccccc1CCC(C)(C)NC(=O)CC(CCc1ccccc1)Nc1ccc(C#N)c2ccccc12` (stereo not given), the growth inhibition is 65% (active) in assay [1] and 94% (active) in assay [4]. For the same molecule, the inhibition in assay [2] was 6%; in assay [3], 0%. Also, the result in assay [5], in assay [6], in assay [7] and in assay [8] was inactive.
